Compound activity (PubChem BioAssay)
Artemis inh: Artemis (human) endonuclease inhibition; recombinant Artemis, quenched FAM hairpin cleavage fluorescence; Q96SD1; 0.78% of 30,000 active; inhibition, % at 10 µM;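 active means at 10 µM dose, at least 30% inhibition, measured as corrected fluorescence normalized to stimulator and neutral control wells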
Target sequence (Q96SD1 whole entry, looked up): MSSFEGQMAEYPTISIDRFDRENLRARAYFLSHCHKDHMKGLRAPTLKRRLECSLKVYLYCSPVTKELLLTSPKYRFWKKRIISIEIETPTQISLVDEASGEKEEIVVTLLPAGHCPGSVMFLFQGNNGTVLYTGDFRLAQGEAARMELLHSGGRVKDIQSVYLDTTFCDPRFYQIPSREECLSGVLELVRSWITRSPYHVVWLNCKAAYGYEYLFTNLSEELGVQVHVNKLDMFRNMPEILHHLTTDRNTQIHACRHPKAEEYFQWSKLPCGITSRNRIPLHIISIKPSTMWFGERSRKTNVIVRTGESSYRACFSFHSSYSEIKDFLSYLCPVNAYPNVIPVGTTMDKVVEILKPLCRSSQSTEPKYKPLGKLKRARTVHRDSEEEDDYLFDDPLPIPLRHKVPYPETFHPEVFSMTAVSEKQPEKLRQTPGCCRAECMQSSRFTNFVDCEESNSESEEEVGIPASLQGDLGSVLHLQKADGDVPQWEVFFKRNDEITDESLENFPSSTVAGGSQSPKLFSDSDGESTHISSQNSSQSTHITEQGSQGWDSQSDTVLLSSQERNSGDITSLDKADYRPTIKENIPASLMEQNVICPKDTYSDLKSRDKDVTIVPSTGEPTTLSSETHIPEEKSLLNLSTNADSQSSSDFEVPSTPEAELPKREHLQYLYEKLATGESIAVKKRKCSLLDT
The depositor's hits bear a star. The sample as a whole holds a higher share of hits than the screen did.

SMILES	Artemis inh
O=C(COC(=O)c1cc(-c2ccc(Cl)s2)nc2ccccc12)NCc1ccco1	32*
CCn1cc(C(=O)NC(=S)Nc2cccc(O)c2)cn1	-3
CC(C)COc1ccc(CSCCNC(=S)Nc2ccccc2)cc1	7
Cc1c(Cl)cccc1Nc1nc(N)nc(CN2CCCCCC2)n1	4
CCN1CCCC1CNS(=O)(=O)c1ccc(C(=O)Nc2ccccc2)cc1 (stereo not drawn)	2
COc1ccc(NC(=O)c2cc([N+](=O)[O-])nn2Cc2ccccc2)c(C)c1	-11
Cn1c(COc2ccc3ccccc3c2)nnc1SCC(=O)OC1CCCCC1	9
CC1=NN(c2cccc(C(=O)O)c2)C(=O)/C1=C\C=C\c1ccco1	31*
Cc1cccc(NC(=S)c2nc3ccccc3s2)c1	2
Cc1csc(NC(=O)C2CCCN(S(=O)(=O)c3ccc(Br)s3)C2)n1 (stereo not drawn)	4
Oc1c(C(Nc2ccccn2)c2ccccn2)ccc2cccnc12 (stereo not drawn)	38*
O=C(NCC1CCCO1)c1cc(-c2ccco2)nc2ccccc12 (stereo not drawn)	0
O=C(Nc1nc2ccccc2s1)C1CC(=O)N(c2ccc(Cl)cc2)C1 (stereo not drawn)	5
COc1cc2c(C#N)c(N3CCN(c4ccccc4OC)CC3)nc(N)c2c(N)n1	45*
Cc1nc(=S)n(-c2ccccc2)[nH]1	-5
C1=CC2CC1CC2CN1CCN(Cc2ccccc2)CC1 (stereo not drawn)	3
COc1ccc(/C=N/NC(=O)c2nn(-c3ccc(C)c(C)c3)c(=O)c3ccccc23)cc1	13
COC(=O)c1ccc(Cl)c(-c2ccc(/C=N/NC(=O)Nc3ccccc3)o2)c1	-2
CCOC(=O)C1CCCN(C(=O)Cc2ccc(Cl)cc2)C1 (stereo not drawn)	-2
Clc1ccc(-c2nnc3sc(-c4ccc(Br)o4)nn23)cc1	-64
Cc1ccc(NC2=C/C(=N\S(=O)(=O)c3cccs3)c3ccccc3C2=O)c(C)c1	53*
N#Cc1ccc(-n2nccc2-c2cnc3n(c2=O)CCS3)cc1	-1
COC(=O)c1ccc(NC(=O)CSc2nccn2CCc2ccccc2)cc1	-2
O=C(O)c1cc(-c2ccco2)nc2ccc(Br)cc12	42*
CN(C(=O)c1ccc(Cl)cc1)C1=CCCCC1CCC#N (stereo not drawn)	-3
SMILES	Artemis inh
COC(=O)C1=C(N)c2c(F)cccc2C1(C#N)c1ccc(F)cc1 (stereo not drawn)	-3
O=C(CSc1ncn[nH]1)NCCCc1ccccc1	-1
CCCOc1cc(C)c(S(=O)(=O)n2ccc(C)n2)cc1C	-4
CC(C)NC(=O)c1sc2nc3c(c(-c4cccs4)c2c1N)CN(C)CC3	9
Cc1cc(=O)n2[nH]c(-c3ccc(Cl)cc3)cc2n1	-1
O=C(CSc1ncnc2c1nnn2-c1ccc(F)cc1)NCC1CCCO1 (stereo not drawn)	0
N#Cc1c(NC(=O)CCn2cnc3ccccc3c2=O)oc(-c2ccccc2)c1-c1ccccc1	8
COc1ccc(/C=C\C(=O)c2c(O)ccc3c(C)cc(=O)oc23)cc1OC	10
Cc1cccc(NC(=O)CCc2ccc(S(=O)(=O)NC3CCCCC3)cc2)c1	3
Cc1cc(S(=O)(=O)Nc2nc(CN3CCOCC3)nc3sc4c(c23)CCCC4)ccc1F	-6
O=C(N/N=C/c1cccs1)c1cc(-c2ccc3ccccc3c2)n[nH]1	34*
CCOc1ccccc1N1Cc2ccccc2C1	20
COc1cc(/C=N/NC(=O)c2cnn3c(C)cc(-c4ccccc4)nc23)ccc1O	10
Cc1[nH]n(-c2ccccc2)c(=O)c1C=Nc1cnc2ccccc2c1	0
COc1cccc(OC)c1-c1nn2c(-c3cc(-c4ccccc4)n[nH]3)nnc2s1	80*
Cc1nn(Cc2ccccc2)c2c1C(c1cccc(Cl)c1)C(C#N)=C(N)O2 (stereo not drawn)	1
Cn1c(SCC(=O)NC(=O)NCc2ccco2)nnc1C(F)(F)F	7
CCN(CC)c1ccc(-c2nn3c(-c4n[nH]c5c4CCC5)nnc3s2)cc1	58*
Cc1cc(NC(c2ccc(Cl)cc2)c2ccc3cccnc3c2O)no1 (stereo not drawn)	10
Cn1cccc1CC(=O)N/N=C\c1cccs1	-4
N#Cc1ccccc1Cn1cc(C#N)c2ccccc21	10
N#Cc1c(-c2ccccc2)ccnc1Oc1ccccc1	-7
O=C1/C(=C\c2ccco2)SC(=S)N1Cc1ccccc1	16
C/C(=N/NS(=O)(=O)c1ccc(Cl)cc1)c1cccc(NC(=O)c2ccc(Cl)cc2Cl)c1	12
Cc1cccc(Sc2c(C=O)c3ccccc3n2C)c1	29
SMILES	Artemis inh
Cc1nnc(-c2ccccc2)c(=O)n1/N=C/c1c(O)ccc2ccccc12	47*
Nc1ccc2c(c1)C(=O)C(=O)c1ccccc1-2	71*
CCN(CC)CC(O)COc1ccc2c(c1)OCO2 (stereo not drawn)	-11
COc1ccc2[nH]c(=O)c(CNc3cccc(C)c3)cc2c1	13
COc1ccccc1N1CCN(c2nc3ccccn3c(=O)c2C=O)CC1	-6
CSCCC1NC(=O)N(CC(=O)Nc2cccc3ccccc23)C1=O (stereo not drawn)	-8
COc1cccc(/C=N/NC(=O)c2[nH]c(C)c(C(=O)N/N=C/c3cccc(OC)c3O)c2C)c1O	91*
Cc1cc(C)n(-c2nc(C)nc(NCc3ccccc3)n2)n1	-2
CCN(CC)c1ccc(NC(=O)CSc2nc3ccccc3c(=O)[nH]2)cc1	9
O=C(NC1CCCCCC1)C1CCCN(S(=O)(=O)c2cccs2)C1 (stereo not drawn)	5
Clc1ccc(COc2ccccn2)cc1Cl	-3
Cc1ccnc(NC(=O)c2cccc(NS(=O)(=O)c3ccccc3C)c2)c1	9
Cc1cc(C)n(-c2nc(NCCO)c3c4c(sc3n2)CCCC4)n1	-2
CN=C1CC(SC)=C1c1ccc(C)cc1	1
CC(=O)N(C)c1ccc(OCC(O)Cn2c3ccc(Cl)cc3c3cc(Cl)ccc32)cc1 (stereo not drawn)	0
Cc1ccccc1N=C1NC(=O)CC(c2ccccc2)S1 (stereo not drawn)	-3
COc1ccc(N/C(C)=C2/C(=O)C(=O)N(CCO)C2c2ccc([N+](=O)[O-])cc2)cc1 (stereo not drawn)	-1
CCCOc1cccc(NC(=O)c2cc(C)oc2C)c1	-6
CC(C(=O)N1CCCc2ccccc21)N1CCN(S(=O)(=O)c2ccccc2F)CC1 (stereo not drawn)	-7
CCOc1ccccc1N1CCN(C(=O)C(F)(F)F)CC1	-4
Cc1cc(NS(=O)(=O)c2ccc(NC(=S)NC(=O)c3ccc(Cl)cc3Cl)cc2)no1	30*
Cc1ccc(C(=O)c2c(C)oc3c2C(=O)C(=O)c2ccccc2-3)cc1	55*
COc1ccc(CN(C(=O)CSc2nnc(-c3c[nH]c4ccccc34)o2)c2ccc(F)cc2)cc1OC	14
Cc1cc(C)c(S(=O)(=O)N(C2=NCCS2)S(=O)(=O)c2c(C)cc(C)cc2C)c(C)c1	8
O=C(Cn1nnc2ccccc21)C1CC1	3
SMILES	Artemis inh
O=C1c2ccccc2C(=O)c2c1cccc2N1CCOCC1	4
Cc1cc(C)n(-c2nc(NCCCO)c3c4c(sc3n2)CCCC4)n1	33*
Cc1cc(N2C(=O)C(O)=C(C(=O)c3ccc(C)o3)C2c2cccs2)no1 (stereo not drawn)	16
Cc1nn(-c2ccccc2)c2c1C1(C(=O)N(C(C)C)c3ccccc31)C(C#N)=C(N)O2 (stereo not drawn)	-2
CCCCOP(=O)(OCCCC)C1(NS(=O)(=O)c2ccccc2)C=CC(=O)c2ccccc21 (stereo not drawn)	10
O=c1ccccn1Cc1c(F)cccc1Cl	5
O=C(CN(c1ccc(Cl)c(C(F)(F)F)c1)S(=O)(=O)c1ccccc1)N/N=C/c1cccc2c1OCCO2	10
COc1ccc(Nc2nc(NCc3ccco3)nc(N/N=C/c3ccccc3)n2)cc1	72*
